According to PubChem BioAssay (NCATS):
Inconclusive results are not listed. Active and inactive are the calls of the source. Calls follow the shape of the dose curve; as a rule, active = well fitted inhibition curve with a large enough effect; inconclusive = small, poorly fitted or top-dose-only effect; inactive = flat fitted curve, though single readings scatter.

test system: MKL-1; assay: qHTS assay to identify novel small-molecules to repurpose for Merkel cell carcinoma treatment (AID 1296009); conditions: MCC and control cell lines, CellTiter-Glo viability, 72 h; series mostly up to 46 µM; activity change, negative = cytotoxicity: at the top concentration; also: nearly all actives have a fitted effect of over 60% in size
From the text: MCC is a rare and aggressive neuroendocrine skin cancer with limited treatment options. Approximately 80% of MCCs have the Merkel cell polyomavirus (MCPyV) DNA integrated into the host genome (virus-positive: VP-MCC) and viral oncogenes drive oncogenesis. The remaining MCCs are virus-negative (VN-MCC) and are caused by UV mutagenesis. To identify novel treatments for VP-MCC and/or VN-MCC we screened three VP-MCC cell lines (WAGA, MKL-1, MKL-2), three VN-MCC cell lines (MCC-13, MCC-26, UISO), and four immortalized, non-transformed control cell lines (HaCaT, HEK293T, CRL7250, NIH-3T3) against ~2,400 compounds in the NCGC Pharmaceutical Collection (NPC) and ~1,900 compounds in the Mechanism Interrogation PlatE (MiPE). Using cell viability as a readout (CellTiter-Glo assay) we found both overlapping and distinct drugs that can be repurposed for the treatment of VP-MCC and VN-MCC.
A high-throughput screen was conducted in 1536-well white flat bottom plates (Corning) on a Kalypsys robotic system. Cell lines WAGA, MKL-1, MKL-2, MCC-13, MCC-26, UISO, HaCaT, HEK293T, CRL7250, and NIH-3T3 were screened against 2 small molecule annotated drug libraries NPC and MIPE in dose response (8 and 11 pt. respectively) measuring cell viability after 72 hours of incubation. […] A 1,536 pintool (Kalypsys) was used to transfer 23 nL of compound in DMSO to the 1,536-well assay plates. After 72 hr incubation at 37 degree celsius, 2.5 uL of CellTiter-Glo (Promega) was dispensed into each well using a BiorapTR. Plates were incubated at room temperature for 10 min, transferred to a ViewLux (PerkinElmer) and the luminescence was recorded using an exposure time of 2 seconds. Relative luminescence units (RLUs) were normalized to in-plate controls (no cells as a positive (cytotoxicity) control, DMSO as negative control) and the normalized data was processed using NCATS in-house software.
% is scaled to controls: 0 for no effect and ±100 for the full control effect.

Row | Compound | activity change, negative = cytotoxicity | Potency
1 | NC(=O)c1cn(Cc2c(F)cccc2F)nn1 | 16.7% (inactive) | –
2 | CCN(CC)CCCN(c1ccccc1)C1Cc2ccccc2C1 | -16.8% (inactive) | –
3 | O=C(CCNNC(=O)c1ccncc1)NCc1ccccc1 | -12.4% (inactive) | –
4 | O=C(O)CCCCCCCC(=O)O | 0.0692% (inactive) | –
5 | CN(C)C(=O)Oc1cccc([N+](C)(C)C)c1 | 15.3% (inactive) | –
6 | N[C@@H](COP(=O)(O)O)C(=O)O | -1.2% [at 16.1 µM] (inactive) | –
7 | Cc1scc2c1N(C(=O)CN1CCN(C)CC1)c1ccccc1NC2=O | 7.01% (inactive) | –
8 | CC(C(=O)O)c1ccc(CC2CCCC2=O)cc1 (stereo not given) | 15% (inactive) | –
9 | CCN(Cc1ccncc1)C(=O)C(CO)c1ccccc1 (stereo not given) | -10.7% (inactive) | –
10 | CCN(CC)CCOCCOC(=O)C1(c2ccccc2)CCCC1 | -4.96% (inactive) | –
11 | CCCCCCCC/C=C\CCCCCCCC(=O)NCc1ccc(O)c(OC)c1 | -22.1% (inactive) | –
12 | CO[C@@]1(NC(=O)CSCC#N)C(=O)N2C(C(=O)O)=C(CSc3nnnn3C)CS[C@@H]21 | -2.57% (inactive) | –
13 | CN(C)C(=O)Oc1ccc[n+](C)c1 | 2.99% (inactive) | –
14 | C(=C\c1ccccc1)/CN1CCN(C(c2ccccc2)c2ccccc2)CC1 | 7.33% (inactive) | –
15 | CCCCOCCOCCOCc1cc2c(cc1CCC)OCO2 | – | inactive
16 | Cc1cc(C)c(/C=C2\C(=O)Nc3ccccc32)[nH]1 | -0.0798% (inactive) | –
17 | C[C@]12C=CC(=O)C=C1CC[C@H]1[C@@H]3C[C@@H](O)[C@](O)(C(=O)CO)[C@@]3(C)C[C@H](O)[C@@]12F | 13.4% (inactive) | –
18 | NC/C=C/C(=O)O | 2.22% (inactive) | –
19 | OC(CCN1CCCCC1)(c1ccccc1)C1CCCCC1 (stereo not given) | 1.69% (inactive) | –
20 | O=C1CC2(CCCC2)CC(=O)N1CCCCN1CCN(c2ncccn2)CC1 | -7.24% (inactive) | –

Row | Compound | activity change, negative = cytotoxicity | Potency
21 | c1ccc2c(c1)CCCC2C1=NCCN1 (stereo not given) | 6.87% (inactive) | –
22 | COc1ccc(CCN(C)CCCC(C#N)(c2cc(OC)c(OC)c(OC)c2)C(C)C)cc1OC (stereo not given) | -18.7% (inactive) | –
23 | NC(=Nc1ccccc1)Nc1ccccc1 | – | inactive
24 | CC(=O)Nc1nnc(S(N)(=O)=O)s1 | 14.7% (inactive) | –
25 | CC(C)NCC(O)c1cc(O)cc(O)c1 (stereo not given) | -4.73% (inactive) | –
26 | CCCN(CCC)CCc1cccc2c1CC(=O)N2 | 10.7% (inactive) | –
27 | CN(C)CCCN1c2ccccc2Sc2ccccc21 | -20.3% (inactive) | –
28 | O=c1[nH]c(=O)n([C@H]2C[C@H](O)[C@@H](CO)O2)cc1Br | -6.57% (inactive) | –
29 | Cc1ccc(Cl)c(Nc2ccccc2C(=O)O)c1Cl | 0.528% (inactive) | –
30 | CCCCNc1c(C(=O)OCC)c(C)nc2c1cnn2CC | -12.3% (inactive) | –
31 | CN1CCN(CC(=O)N2c3ccccc3C(=O)Nc3cccnc32)CC1 | -1.15% [at 4.84 µM] (inactive) | –
32 | CC1=NS(=O)(=O)c2cc(Cl)ccc2N1 | 4.85% (inactive) | –
33 | CN(C(=O)CCCOc1ccc2[nH]c(=O)ccc2c1)C1CCCCC1 | -13.5% (inactive) | –
34 | C[C@]12CCC(=O)C=C1CC[C@@H]1[C@@H]2C(=O)C[C@@]2(C)[C@H]1CC[C@]2(O)C(=O)CO | 13.4% (inactive) | –
35 | Brc1c(NC2=NCCN2)ccc2nccnc12 | -22.3% (inactive) | –
36 | CCN1CCC[C@H]1CNC(=O)c1c(O)c(Cl)cc(Cl)c1OC | 17.3% (inactive) | –
37 | COc1ccc2c(c1OC)C(=O)O[C@@H]2[C@H]1c2c(cc3c(c2OC)OCO3)CCN1C | -7.54% (inactive) | –
38 | C[C@H](CS)C(=O)N1CCC[C@H]1C(=O)O | 6.54% (inactive) | –
39 | CSc1ccc(C(=O)c2[nH]c(=O)[nH]c2C)cc1 | 2.83% (inactive) | –
40 | CCOC(=O)C1=C(C)NC(C)=C(C(=O)OC)C1c1cccc([N+](=O)[O-])c1 (stereo not given) | -14.2% (inactive) | –
